PubChem BioAssay (NCATS)
Results filed as inconclusive are left out. Entries that show only a call come without a potency. Unmarked numbers belong to inactive results. Active and inactive are the calls of the source. The call rests on the fitted dose curve; in most records, active means well fitted inhibition curve with a large enough effect; inconclusive means small, poorly fitted or top-dose-only effect; inactive means flat fitted curve, though single readings scatter.

Each compound was assayed against Phospholipid hydroperoxide glutathione peroxidase GPX4 (Homo sapiens) (UniProt P36969) (assay: Primary qHTS Assay for Inhibitors of Recombinant Selenoprotein Glutathione Peroxidase 4 (GPX4) (AID 1845192; further: nearly all actives have a fitted effect of over 65% in size)). Conditions: recombinant GPX4, GR-coupled NADPH fluorescence, 15 min; series mostly up to 50 µM; activity change, negative = inhibition: at the top concentration.
Phospholipid hydroperoxide glutathione peroxidase GPX4 (Homo sapiens), sequence (P36969 whole entry, looked up): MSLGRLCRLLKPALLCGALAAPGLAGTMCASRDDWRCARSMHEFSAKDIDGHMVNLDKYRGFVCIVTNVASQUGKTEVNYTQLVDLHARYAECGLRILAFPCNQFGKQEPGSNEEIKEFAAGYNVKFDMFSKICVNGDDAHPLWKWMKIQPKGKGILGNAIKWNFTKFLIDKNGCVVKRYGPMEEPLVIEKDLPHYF
Text: Assay Provider: Elias S.J. Arner MD PhD.
Department of Medical Biochemistry and Biophysics
Karolinska Institutet, Solna, Stockholm, Sweden
Selenoprotein glutathione peroxidases (GPX), like the ubiquitously expressed GPX1 and the ferroptosis modulator GPX4, enact their antioxidant activities by reducing hydroperoxides using glutathione. […] GPX1 and GPX4 inhibitors have thus shown promise as anti-cancer agents. Existing inhibitors are often promiscuous, or modulate GPX activity only indirectly, so novel direct inhibitors identified through screening against GPX1 and GPX4 could be valuable. Here, we developed optimized glutathione reductase (GR)-coupled GPX assays for the biochemical high-throughput screen (HTS) of almost 12,000 compounds with known mechanisms of action. Initial hits were triaged using a GR counter-screen, assessed for isoform specificity using a separate GPX2 assay, and were assessed for general selenocysteine-targeting activity using a thioredoxin reductase (TXNRD1) assay. With this suite of assays, we identified novel GPX1/GPX2- and GPX4-specific inhibitors and can here present a validated pipeline for future discovery research for selenoprotein-targeting agents.
SEQUENCE No. (e.g., 1, 2, 3, etc.); […] (e.g., Cells, Incubation, Reagent, etc.); VALUE; DESCRIPTION.
1; Reagent 1; 3 uL; 333.33 nM GPx4 enzyme or no enzyme control in 1536-well, black, solid Greiner assay plate.
2; Compound; 25 nL; Kalypsis pin tool (Wako USA) equipped with a 1536-well pin head.
3; Incubation; 30 min; room temperature.
4; Reagent 2; 1 uL; 500 nM GR, 5 mM GSH, 2.5 mM NADPH solution
5; Reagent 3; 1 uL; 2.5 mM CHP in 50% EtOH.
6; Detection; Fluorescence; ViewLux microplate reader, excitation 340 nm and emission 450 nm.
7; Incubation; 15 min; room temperature.
8; Detection; Fluorescence; ViewLux microplate reader, excitation 340 nm and emission 450 nm.
NOTES (numbers refer to Sequence numbers above)
1. 3 µL of 333.33 nM GPX4 and 0.016% BSA in assay buffer (50 mM Tris-HCl, 2 mM EDTA (pH 7.5), 150 mM NaCl) was added to columns 3-48 of 1536-well plates using a BioRAPTR Flying Reagent Dispenser (Let's Go Robotics (LGR), Carlsbad, CA). A no-enzyme control (0.01% BSA in TES assay buffer) was added to columns 1-2.
2. 25 nL, library and DMSO controls were added to each well with a pin tool (Kalypsys).
3. The assay plates were incubated for 30 minutes at room temperature.
4. 1 µL of master mix (500 nM glutathione reductase (GR), 5 mM reduced glutathione (GSH), 2.5 mM NADPH in assay buffer) was added.
5. 1 µL of cumene hydroperoxide (CHP) ([2.5 mM] in 50% EtOH) was then added within 5 minutes to initiate the reaction. Final concentrations were: 200 nM GPX4, 1 mM GSH, 0.5 mM CHP, 0.5 mM NADPH, 100 nM GR, 0.01% BSA.
6. Initial fluorescence readout (t=0) at 340/450 nm was measured using a ViewLux multimodal detector (PerkinElmer, Waltham, MA).
8. Endpoint fluorescence readout (t=15) at 340/450 nm was measured 15 min after room temperature incubation.
`C[C@]12CC[C@@H]3c4ccc(O)cc4C[C@@H](CCCCCCCCCS(=O)CCCC(F)(F)C(F)(F)F)[C@H]3[C@H]1CC[C@H]2O` (stereo not given in full) was tested, and the “activity change, negative = inhibition” value was -3.61%. `CC(C)n1nc(-c2ccc3oc(N)nc3c2)c2c(N)ncnc21` was tested, and the Potency was “inactive”. In the case of `O=C1C(Cl)=C(NCCN2CCOCC2)C(=O)c2ncccc21`, the “activity change, negative = inhibition” value is reported as -1.53%. `OC[C@@H](O)[C@H](O)[C@H](O)[C@@H](O)CO` was tested, and the “outcome” value was “inactive”. In the case of `CC(=O)O[C@]1(C(C)=O)CC[C@H]2[C@@H]3C=C(Cl)C4=CC(=O)[C@@H]5C[C@@H]5[C@]4(C)[C@H]3CC[C@@]21C`, the Potency is reported as “inactive”. For `O=C1NC(=O)C(c2ccccc2)(c2ccccc2)N1`, the Potency was “inactive”. In the case of `Cc1ccc(Nc2cc(-c3cccc(N4C(=O)c5ccccc5C4=O)c3)ncn2)cc1NS(C)(=O)=O`, the “activity change, negative = inhibition” value is reported as -8.62%. In the case of `Cc1ccc(C(=O)Nc2cccc(C(F)(F)F)c2)cc1Nc1nc(-c2cccnc2)nc2c1cnn2C`, the “outcome” value is reported as “inactive”. With `COc1cc2ncnc(-n3nc(-c4ccccn4)nc3N)c2cc1OC` the Potency was “inactive”. For `NS(=O)(=O)c1ccc(NC2=CC(=O)c3ccccc3C2=O)cc1`, the “outcome” value was “inactive”. `COc1cccc([C@@H](C)NCCCc2ccccc2Cl)c1` was tested, and the “activity change, negative = inhibition” value was 3.57%. For `COc1ccc(-c2coc3cc(O)cc(O)c3c2=O)cc1`, the “activity change, negative = inhibition” value was -44.4%. With `CC(C)C(=O)Oc1ccc(CO)cc1[C@H](CCN(C(C)C)C(C)C)c1ccccc1` the “outcome” value was “inactive”. For `C[C@H](NC(=O)C(=O)Nc1ccccc1C(C)(C)C)C(=O)N[C@@H](CC(=O)O)C(=O)COc1c(F)c(F)cc(F)c1F`, the “activity change, negative = inhibition” value was -7.29%. With `O=c1cc(CN2CCOCC2)occ1OCCCCCSc1ccnc2cc(C(F)(F)F)ccc12` the “activity change, negative = inhibition” value was -2.54%. In the case of `CCOC(=O)C1=C(N)Oc2ccc(Br)cc2C1C(C#N)C(=O)OCC` (stereo not given), the Potency is reported as “inactive”. With `c1ccc2c(-c3cnn4cc(-c5ccc(N6CCNCC6)cc5)cnc34)ccnc2c1` the “activity change, negative = inhibition” value was -7.38%. With `O=C1c2ccccc2-[n+]2ccc3c([nH]c4ccccc43)c21` the “outcome” value was “inactive”. In the case of `CC#CCn1c(N2CCC[C@@H](N)C2)nc2c1c(=O)n(Cc1nc(C)c3ccccc3n1)c(=O)n2C`, the Potency is reported as “inactive”. With `CC(=O)N(C)C1(c2ccccc2)CCN(CCC[C@]2(c3ccc(Cl)c(Cl)c3)CCCN(C(=O)c3ccccc3)C2)CC1` the “activity change, negative = inhibition” value was -19.3%. `CCOc1ccc(Nc2nc(-c3c(C)nc4ccccn34)cs2)cc1` was tested, and the “activity change, negative = inhibition” value was -17.3%. With `O=C(NCCN1CCOCC1)c1ccc(Cl)cc1` the Potency was “inactive”. With `NS(=O)(=O)c1cccc2c1C(=O)c1cccc(O)c1C2=O` the “activity change, negative = inhibition” value was -20.7%. For `O=c1cc(N2CCOCC2)oc2c(-c3cccc4c3sc3ccccc34)cccc12`, the “activity change, negative = inhibition” value was -21.3%. In the case of `C[C@H](NC(=O)c1sccc1OCc1ccc(Cl)cc1)c1ccccc1`, the “outcome” value is reported as “inactive”. `NC(N)=Nc1nc(CSCC/C(N)=N/S(N)(=O)=O)cs1` was tested, and the Potency was “inactive”. In the case of `CCOC(CN1C(=O)[C@](CC(=O)Nc2ccc(C)cc2)(NC(=O)Nc2ccc(C)cc2)c2ccccc21)OCC`, the “activity change, negative = inhibition” value is reported as -17%. `O=C(Nc1cc(Cl)cc2c1[nH]c1cnccc12)c1cccnc1` was tested, and the “activity change, negative = inhibition” value was -12.5% [at 27.8 µM]. For `O=C(NCc1ccncc1)C12C[C@H]3C[C@@H](C1)CC(c1ccc(Cl)cc1)(C3)C2`, the “activity change, negative = inhibition” value was -4.91%. In the case of `c1cc(-c2sc(-c3ccncc3)c(-c3ccncc3)c2-c2ccncc2)ccn1`, the “activity change, negative = inhibition” value is reported as -0.385%. For `NCCS`, the Potency was “inactive”. With `O=C(O)Cc1cccc2ccccc12` the “activity change, negative = inhibition” value was 3.42%. For `CN(C)C1CCN(C(=O)c2ccc(NC(=O)Nc3nc(N4CCOCC4)nc(N4CCOCC4)n3)cc2)CC1`, the “activity change, negative = inhibition” value was -2.64% [at 27.8 µM]. With `O=C(O)CCc1nc(-c2ccccc2)c(-c2ccccc2)o1` the Potency was “inactive”. `C[N+](C)(C)CCCCCC[N+](C)(C)C` was tested, and the Potency was “inactive”. For `CNC1CCC(N(Cc2cccc(-c3ccncc3)c2)C(=O)c2sc3c(F)ccc(F)c3c2Cl)CC1` (stereo not given), the Potency was “inactive”. With `CC(C)NCC(O)COc1cccc2[nH]ccc12` (stereo not given) the Potency was “inactive”. In the case of `CCCCCNC(=O)N1CCC(CN(Cc2ccc(Cl)cc2)Cc2ccc([N+](=O)[O-])s2)C1` (stereo not given), the “activity change, negative = inhibition” value is reported as -14.4%. For `CC(=O)CCCCn1c(=O)c2c(ncn2C)n(C)c1=O`, the Potency was “inactive”. `O=C(O)C(O)Cc1ccc(O)c(O)c1` (stereo not given) was tested, and the “activity change, negative = inhibition” value was -2.49% [at 100 µM].
